D2 PAM-1: Beta-Arrestin HTS for Positive Allosteric Modulators of the Human D2 Dopamine Receptor: Potentiators. DiscoveRx D2 beta-arrestin cells, luminescence, 90 min; 100% = 57 uM dopamine signal. potentiation, % (concentration not given with the values). 0.23% of 360,000 active. AID 624464, 2012; in the data active = potentiation above about 50%; inconclusive = mostly about 30% to 49%
Target sequence (P14416 whole entry, looked up): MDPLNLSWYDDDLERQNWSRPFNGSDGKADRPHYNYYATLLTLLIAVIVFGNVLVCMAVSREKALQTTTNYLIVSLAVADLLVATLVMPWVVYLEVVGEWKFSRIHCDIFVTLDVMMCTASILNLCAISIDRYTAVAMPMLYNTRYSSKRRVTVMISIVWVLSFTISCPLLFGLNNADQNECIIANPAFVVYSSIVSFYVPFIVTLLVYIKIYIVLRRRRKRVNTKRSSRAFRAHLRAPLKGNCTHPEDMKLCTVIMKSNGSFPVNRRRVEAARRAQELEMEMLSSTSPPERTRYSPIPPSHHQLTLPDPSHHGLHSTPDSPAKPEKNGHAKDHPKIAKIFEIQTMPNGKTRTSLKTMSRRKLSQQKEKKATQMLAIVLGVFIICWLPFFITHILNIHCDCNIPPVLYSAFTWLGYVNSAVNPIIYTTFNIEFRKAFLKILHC
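PathHunter beta-arrestin assay in DiscoveRx D2 cells. Compounds were added with an EC20 of dopamine (50 nM final) for 90 min at 37 deg C. Luminescence was read 1 h after detection reagent, with 57 uM dopamine as the EC100 control.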
D2 ag-1: Beta-Arrestin HTS for Positive Allosteric Modulators of the Human D2 Dopamine Receptor: Agonists; activation, % (test concentration not listed); D(2) dopamine receptor (Homo sapiens), P14416; 0.084% of 360,000 active; DiscoveRx PathHunter D2 beta-arrestin, luminescence, 90 min; 100% = 57 uM dopamine signal; in the data active = activation above about 40%; inconclusive = between about 15% and that limit
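Agonist mode: compounds alone added to overnight-plated D2 PathHunter cells for 90 min at 37 C, with 57 uM final dopamine (EC100) defining full response. Beta-arrestin recruitment detected by chemiluminescent reagent, read after 1 h at ambient temperature.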
D2 PAM-2: HTS Assay for Positive Allosteric Modulators of the Human D2 Dopamine Receptor: Primary Screen for Potentiators | HEK293 T-REx D2, calcium flux, EC20 dopamine potentiation | potentiation, % at 10 µM | D(2) dopamine receptor (Homo sapiens), P14416 | AID 485347, 2010 | 0.34% of 340,000 active;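 active = potentiation over 3 SD above the plate norm, cut at about 30% in these data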; note: 0% is about no effect
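Tetracycline-induced Hek293 Trex D2 cells, force-coupled to calcium, loaded with no-wash calcium dye. Compound added with 180 s kinetic read for agonism, then EC20 dopamine and a further 180 s read for potentiation.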
D2 ag-2: HTS Assay for Allosteric Agonists of the Human D2 Dopamine Receptor: Primary Screen for Agonists | D(2) dopamine receptor (Homo sapiens), P14416 | HEK293 T-REx D2 cells, calcium flux agonist mode | activation, % at 2 µM | 0.53% of 340,000 active;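 active = activation over 3 SD above normal in the single-dose calcium agonist read, cut at about 30% in these data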; note: 0% is about no effect
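Tetracycline-induced HEK293 T-REx cells with force-coupled D2 receptor, plated overnight at 30 C, loaded with no-wash calcium dye. After a 10 s baseline, compound was pin-added and calcium flux read kinetically for 180 s; calcium rises flagged agonists.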
D2 antag: HTS Assay for Allosteric Antagonists of the Human D2 Dopamine Receptor: Primary Screen for Antagonists | inhibition, % at 10 µM | 2% of 340,000 active | HEK293 TREx D2 cells, calcium flux, dopamine EC80 | D(2) dopamine receptor (Homo sapiens), P14416; in the data active = inhibition above about 30%; inactive = below that, where a call was filed; note: 0% is about no effect
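Antagonism is scored as inhibition of an EC80 dopamine-evoked calcium signal in a force-coupled, tetracycline-inducible HEK293 T-REx D2 line, with compound present 180 s before agonist.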
The depositor's hits bear a star; ? = inconclusive; · = no result shown; ! = repeats disagree. A selection: hits, their analogues and other compounds. The true share with any hit is near 2.4%.

SMILES | D2 PAM-1 | D2 ag-1 | D2 PAM-2 | D2 ag-2 | D2 antag
COc1ccc(-c2nc3c(C#N)c[nH]n3c2NC2CCCCC2)cc1 | · | · | 8.4 | 0.8 | ·
Cc1ccc(CCNC(=O)CCn2nc(-c3ccc(Cl)cc3)ccc2=O)cc1 | · | · | -6.3 | 0.2 | ·
O=C(Cc1cccc(NC(=O)C2CCN(C(=O)C3CCC3)CC2)c1)Nc1cccc(C(=O)N2CCCCC2)c1 | -0.9 | 1.2 | · | · | ·
CCN1CCc2c(sc(NC(=O)Cc3ccccc3)c2C(N)=O)C1 | -14.9 | -6.1 | -23.0 | -0.2 | 8.2
O=C(COc1ccccc1Cl)Nc1ccc(C(=O)O)cc1NC(=O)COc1ccccc1Cl | 1.5 | -7.1 | 7.3 | -0.2 | 4.5
O=C(Nc1ccc(Cl)c(-c2nc3ccccc3o2)c1)c1cccc2c(Cl)cccc12 | · | · | -0.2 | 0.4 | ·
CCCCn1c(/N=C/c2ccc(N(C)C)cc2)nc2ccccc21 | -21.9 | -1.0 | 49.1* | 1.4 | -23.1
CCOC(=O)c1c(C)[nH]c(C)c1S(=O)(=O)N1CCC(C(=O)Nc2ccc(F)cc2F)CC1 | · | · | -9.8 | 0.1 | ·
CC(CN1CCC(O)CC1)c1ccccc1 (stereo unspecified) | -9.6 | -0.8 | 6.2 | -0.1 | -1.2
Fc1ccc(CN2CCC(Cc3ccccc3)CC2)cc1F | -6.1 | -0.1 | -15.5 | 0.5 | -17.9
COc1ccccc1-c1cc2nc(C)c(CCC(=O)NCCc3ccc(SC)cc3)c(C)n2n1 | · | · | 0.0 | -1.4 | ·
Cc1ccc2nc(NC(=O)CSc3nc4c(c(=O)n3C)SC(C)C4)sc2c1 (stereo unspecified) | 17.3 | 4.3 | 32.0* | 0.3 | -3.1
N/C(=N\N=C/c1ccc(F)cc1)N/N=C\c1ccc(F)cc1 | -43.7 | 4.1 | 3.5 | -1.5 | 40.3*
Cc1cccc(OCC(=O)OCc2cc(=O)n3nc(-c4cccs4)sc3n2)c1 | · | · | -12.2 | 0.3 | ·
O=C(N1CCOCC1)n1cnc2ccccc21 | 1.9 | -3.4 | 51.4* | -2.1 | -6.4
Cc1cccc(CCN=c2c([N+](=O)[O-])nn(-c3ccccc3)n2O)c1 | 5.7 | 13.5 | -0.8 | -0.4 | -9.0
Cc1ccc(Nc2c3c(nc4nncn24)CCC3)c(C)c1 | · | · | 12.5 | -0.3 | ·
COc1ccc(Cl)cc1NC(=O)C(C)N1CCN(C/C=C/c2ccccc2)CC1 (stereo unspecified) | -33.1 | -1.9 | -16.0 | 11.6 | -11.0
CCCc1ccc(OCC(=O)Nc2sc3c(c2C(=O)OCC)CCC(C(C)(C)C)C3)cc1 (stereo unspecified) | · | · | · | -0.8 | ·
O=C(O)c1ccccc1OC(C(=O)Nc1cc(Cl)cc(Cl)c1)c1ccccc1 (stereo unspecified) | -6.6 | -1.4 | -9.9 | 0.0 | 36.1*
COc1ccc(NCc2nnc(SCC(=O)NCc3ccco3)n2-c2ccccc2OC)cc1 | -18.2 | -4.9 | 6.0 | -0.7 | 10.6
Cc1ccccc1-c1nc(CNC(=O)NC2CCCCC2)c(C)o1 | · | · | -0.5 | 0.4 | ·
COc1ccc(F)cc1C(=O)C1CCCN(Cc2cccn2-c2cccnc2)C1 (stereo unspecified) | -20.4 | -4.1 | -38.4 | 1.0 | 74.0*
CCc1nc2ccc(C(=O)NCCc3ccc(OC)c(OC)c3)cc2nc1CC | 8.2 | 3.5 | 2.6 | -0.4 | -0.6
CC(C)NC(=O)/C(C#N)=C\c1ccc(N(C)C)o1 | -11.2 | -10.5 | 0.7 | 0.8 | 40.3*
SMILES | D2 PAM-1 | D2 ag-1 | D2 PAM-2 | D2 ag-2 | D2 antag
Cc1ccc(C(=O)NC(=S)Nc2ccc3[nH]c(=O)[nH]c3c2)cc1 | -12.4 | 0.5 | 3.1 | -0.7 | 46.0*
CN1CCN(CCCN2c3ccccc3Sc3ccc(C(F)(F)F)cc32)CC1 | -29.0 | -2.7 | -29.6 | 0.8 | 79.1*
Cc1cc2nc3c(=O)n(C4CCCCC4)c(=O)[nH]c3nc2cc1N | 9.3 | 5.4 | -4.4 | 61.4* | -27.6
CC(C)C1Nc2ccc(S(N)(=O)=O)cc2C2C=CCC21 (stereo unspecified) | 51.6* | 5.3 | 1.9 | 0.5 | 15.7
Cc1ccc(CN2CCN(Cc3cccc4c3OCO4)CC2CCO)cc1 (stereo unspecified) | -13.0 | -1.2 | -19.0 | 0.1 | 88.2*
O=C(NCc1cccc(Br)c1)C1CCCCN1S(=O)(=O)c1ccc(F)cc1 (stereo unspecified) | · | · | -5.8 | 0.7 | ·
Brc1cccc(-c2nc(-c3ccncc3)no2)c1 | -20.5 | -0.8 | 7.5 | 0.5 | 40.9*
O=C(N/N=C/c1cccc([N+](=O)[O-])c1)c1ccc(Br)cc1 | -9.2 | 2.0 | 6.0 | -0.1 | 2.9
CCOC1(OCC)C(c2ccc(Cl)cc2)C(C#N)(C#N)C1(OCC)OCC (stereo unspecified) | -7.5 | -2.9 | 11.9 | 1.1 | 38.5*
Cc1ccccc1N(CC(=O)O)S(C)(=O)=O | 25.1 | -3.6 | 30.8* | -0.2 | 13.5
C=C(C)C(=O)Nc1cccc(C2=NOC3(C2)C[C@@H](C(N)=O)N(C(=O)c2cc([N+](=O)[O-])cc([N+](=O)[O-])c2)C3)c1 (stereo partly specified) | 84.0* | 12.3 | 10.9 | -0.2 | -14.3
COc1ccc(CCNC(=O)COc2ccc(S(=O)(=O)NC3CCCCC3)cc2Cl)cc1 | -2.4 | 3.3 | 33.7* | 1.0 | -6.1
CCOc1ccc(OCC)c(NS(=O)(=O)c2ccc3c(c2)CCCN3C(C)=O)c1 | · | · | 6.5 | 0.9 | ·
Cc1ccc2[nH]c(=O)c(CN(CCCN3CCOCC3)C(=O)Nc3ccc(Cl)cc3)cc2c1 | -14.0 | 4.4 | -0.7 | -0.4 | 31.3*
COc1cc(S(=O)(=O)NCCc2c(C)[nH]c3ccccc23)c(C)cc1C | · | · | -10.9 | 0.3 | ·
Oc1cc2c(cc1CN1CCc3ccccc3C1)OCO2 | -21.3 | -0.4 | -17.3 | 0.4 | 32.6*
O=C(N/N=C/c1ccc(Br)s1)c1c[nH]c2ccccc12 | -29.1 | -4.7 | -24.0 | 0.8 | 34.1*
CN(CCC(=O)Nc1ccc2c(c1)OCO2)Cc1ccccc1 | -24.1 | -1.5 | -5.4 | 0.9 | -25.9
O=C(CSc1nc2sc3c(c2c(=O)n1-c1ccccc1)CCCC3)NCc1ccco1 | -6.1 | 1.9 | -10.0 | 1.5 | -1.1
COc1ccc(/C=N/NC(=O)c2sccc2OCc2ccc(F)cc2)cc1OC | 17.1 | -2.4 | -8.2 | -0.6 | 36.7*
CCN(c1ccccc1)c1ccc2cc(S(=O)(=O)N3CCCC3)ccc2n1 | · | · | · | 0.5 | ·
CCC(=O)NCCSc1c[nH]c2ccccc12 | -15.2 | -1.2 | 5.7 | 0.0 | -11.3

High-throughput results (PubChem BioAssay)
